Potency and affinity values are given separately.
Legend:
Klebsiella pneumoniae = conditions: Concentration 32 ug.mL-1;; ASSAY_TEST Inhibition of Bacterial Growth; detection method Absorption (OD600); MEDIA CAMHB; plate type 384well; NBS; CORNING #3640; time 18 hr
Candida albicans = conditions: Concentration 32 ug.mL-1; ASSAY_TEST Inhibition of Fungal Growth; detection method Absorption (OD530)
Cryptococcus neoformans = conditions: Concentration 32 ug.mL-1; ASSAY_TEST Inhibition of Fungal Growth; detection method Resazurin; Absorption (OD600-OD570); plate type 384well; NBS; CORNING #3640

CC(C)c1nnc2c(SCC(=O)N3CCN(c4ccc(F)cc4)CC3)nc3ccccc3n12
Inhibition (Klebsiella pneumoniae): 12.93% | Inhibition (Candida albicans): -0.12% | Inhibition (Cryptococcus neoformans): -22.8%

Cc1ccc(NC(=O)Cn2nc3c4cc(-c5ccc(C)c(C)c5)nn4ccn3c2=O)cc1
Inhibition (Klebsiella pneumoniae): 12.57% | Inhibition (Candida albicans): 8.44% | Inhibition (Cryptococcus neoformans): -14.13%

CC(C)c1nnc2c(=O)n(CC(=O)Nc3ccc(C#N)cc3)c3ccccc3n12
Inhibition (Klebsiella pneumoniae): 6.44% | Inhibition (Candida albicans): 0.24% | Inhibition (Cryptococcus neoformans): -24.39%

COc1ccc(NC(=O)Cn2nc3c(Sc4ccccc4)nccn3c2=O)c(OC)c1
Inhibition (Klebsiella pneumoniae): 2.54% | Inhibition (Candida albicans): 2.27% | Inhibition (Cryptococcus neoformans): -16.55%

Cc1ccc(NC(=O)Cn2c(=O)c3nnc(C(C)C)n3c3ccccc32)c(C)c1
Inhibition (Klebsiella pneumoniae): 5.02% | Inhibition (Candida albicans): 1.04% | Inhibition (Cryptococcus neoformans): -15.61%

CC(C)c1ccc(N(Cc2ccc(Cl)cc2)S(=O)(=O)c2cccn3cnnc23)cc1
Inhibition (Klebsiella pneumoniae): 9.01% | Inhibition (Candida albicans): 2.08% | Inhibition (Cryptococcus neoformans): -6.18%

Cc1ccc(-n2ccn3c(=O)n(Cc4ccc(F)cc4)nc3c2=O)cc1C
Inhibition (Klebsiella pneumoniae): 10.23% | Inhibition (Candida albicans): 1.58% | Inhibition (Cryptococcus neoformans): -18.28%

CSc1cccc(NC(=O)Cn2c(=O)c3nnc(C(C)C)n3c3ccccc32)c1
Inhibition (Klebsiella pneumoniae): 10.43% | Inhibition (Candida albicans): 3.45% | Inhibition (Cryptococcus neoformans): -18.2%

Cc1ccc(-c2ccc3nn(Cc4c(F)cccc4Cl)c(=O)n3n2)cc1
Inhibition (Klebsiella pneumoniae): 17.42% | Inhibition (Candida albicans): -0.59% | Inhibition (Cryptococcus neoformans): -15.06%

COc1ccc(CN(c2ccc(F)cc2)S(=O)(=O)c2cccn3cnnc23)cc1F
Inhibition (Klebsiella pneumoniae): 9.98% | Inhibition (Candida albicans): 3.76% | Inhibition (Cryptococcus neoformans): -9.79%

CC(C)(C)Sc1ccc2nn(CC(=O)Nc3ccc(Cl)cc3)c(=O)n2n1
Inhibition (Klebsiella pneumoniae): 16.93% | Inhibition (Candida albicans): 5.49% | Inhibition (Cryptococcus neoformans): -24.82%

O=C(Cn1nc2c(SCc3ccccc3)nccn2c1=O)NCc1ccc(Cl)cc1
Inhibition (Klebsiella pneumoniae): -3.05% | Inhibition (Candida albicans): 1.33% | Inhibition (Cryptococcus neoformans): -17.24%

COc1ccc(C)cc1NC(=O)Cn1nc2c3cc(-c4ccc(C)c(C)c4)nn3ccn2c1=O
Inhibition (Klebsiella pneumoniae): 11.68% | Inhibition (Candida albicans): 0.52% | Inhibition (Cryptococcus neoformans): -9.82%

Cc1cccc(N(Cc2ccccc2)S(=O)(=O)c2cccn3c(C)nnc23)c1
Inhibition (Klebsiella pneumoniae): 11.16% | Inhibition (Candida albicans): 8.73% | Inhibition (Cryptococcus neoformans): -3.61%

CCc1ccccc1Sc1nccn2c(=O)n(CC(=O)N3CCN(c4ccccc4)CC3)nc12
Inhibition (Klebsiella pneumoniae): -1.73% | Inhibition (Candida albicans): 3.92% | Inhibition (Cryptococcus neoformans): -19.52%

Cc1ccc(C)c(NC(=O)Cn2nc3cc(C)nc(Nc4ccc(F)cc4)n3c2=O)c1
Inhibition (Klebsiella pneumoniae): 5.73% | Inhibition (Candida albicans): 2.17% | Inhibition (Cryptococcus neoformans): -16.31%

Cc1ccc(NC(=O)Cn2nc3c4cc(-c5ccc(Cl)cc5)nn4ccn3c2=O)cc1F
Inhibition (Klebsiella pneumoniae): 4.91% | Inhibition (Candida albicans): -0.67% | Inhibition (Cryptococcus neoformans): -19.64%

COc1ccccc1Cn1c(=O)c2sccc2n2c(=O)n(Cc3c(F)cccc3Cl)nc12
Inhibition (Klebsiella pneumoniae): 8.3% | Inhibition (Candida albicans): -2.27% | Inhibition (Cryptococcus neoformans): -30.55%

CC(C)c1nnc2c(SCC(=O)Nc3ccccc3F)nc3ccccc3n12
Inhibition (Klebsiella pneumoniae): 10.81% | Inhibition (Candida albicans): 2.9% | Inhibition (Cryptococcus neoformans): -27.54%

O=C(Cn1nc2c(Sc3ccccc3)nccn2c1=O)Nc1ccc(Br)cc1F
Inhibition (Klebsiella pneumoniae): 9.23% | Inhibition (Candida albicans): 5.59% | Inhibition (Cryptococcus neoformans): -9.93%

Cc1ccc(-c2ccc3nn(CC(=O)Nc4ccc(Br)cc4F)c(=O)n3n2)cc1
Inhibition (Klebsiella pneumoniae): 9.08% | Inhibition (Candida albicans): 3.52% | Inhibition (Cryptococcus neoformans): -13.83%

O=C(CSc1nnc2c3cc(-c4ccc(F)cc4)nn3ccn12)NCc1ccccc1Cl
Inhibition (Klebsiella pneumoniae): 4.63% | Inhibition (Candida albicans): 14.03% | Inhibition (Cryptococcus neoformans): -17.41%

CCc1nnc2c(SCC(=O)Nc3cccc(Br)c3)nc3ccccc3n12
Inhibition (Klebsiella pneumoniae): 4.36% | Inhibition (Candida albicans): 4.07% | Inhibition (Cryptococcus neoformans): -27.47%

O=C(Cn1nc2nc(Nc3ccc(F)cc3)ccn2c1=O)NCc1ccc(F)cc1Cl
Inhibition (Klebsiella pneumoniae): 11.65% | Inhibition (Candida albicans): 1.62% | Inhibition (Cryptococcus neoformans): -8.71%

Cc1cc2nn(CC(=O)Nc3ccc(C)c(F)c3)c(=O)n2c(Nc2ccc(C)c(F)c2)n1
Inhibition (Klebsiella pneumoniae): 13.96% | Inhibition (Candida albicans): 19.28% | Inhibition (Cryptococcus neoformans): -10.18%

Cc1cc(C)c(NC(=O)Cn2nc3c4cc(-c5ccc(C)c(C)c5)nn4ccn3c2=O)c(C)c1
Inhibition (Klebsiella pneumoniae): 5.52% | Inhibition (Candida albicans): -0.89% | Inhibition (Cryptococcus neoformans): -17.51%

COc1cc(NC(=O)Cn2nc3c4c5c(sc4ncn3c2=O)CCCC5)cc(OC)c1OC
Inhibition (Klebsiella pneumoniae): 9% | Inhibition (Candida albicans): 0.11% | Inhibition (Cryptococcus neoformans): -14.64%

O=S(=O)(c1ccc2nncn2c1)N(Cc1cccc(Cl)c1)c1ccccc1
Inhibition (Klebsiella pneumoniae): 4.69% | Inhibition (Candida albicans): -1.59% | Inhibition (Cryptococcus neoformans): -11.03%

CCCCOc1ccc(-c2cc3c4nnc(SCC(=O)Nc5c(C)cccc5CC)n4ccn3n2)cc1
Inhibition (Klebsiella pneumoniae): -16.94% | Inhibition (Candida albicans): -2.13% | Inhibition (Cryptococcus neoformans): -12.87%

Cc1ccc(-n2ccn3c(=O)n(Cc4ccccc4)nc3c2=O)cc1C
Inhibition (Klebsiella pneumoniae): -0.96% | Inhibition (Candida albicans): 0.88% | Inhibition (Cryptococcus neoformans): -10.01%

O=C(CSc1nnc2c(=O)n(-c3ccccc3)ccn12)Nc1ccc(Cl)cc1
Inhibition (Klebsiella pneumoniae): 8.54% | Inhibition (Candida albicans): 0.98% | Inhibition (Cryptococcus neoformans): -17.38%

CCc1nnc2c(S(=O)(=O)N(Cc3cccc(OC)c3)c3ccccc3)cccn12
Inhibition (Klebsiella pneumoniae): 11.28% | Inhibition (Candida albicans): 4.76% | Inhibition (Cryptococcus neoformans): -9.71%

COc1cccc(Sc2nc3ccccc3n3c(=O)n(CC(=O)N4CCCc5ccccc54)nc23)c1
Inhibition (Klebsiella pneumoniae): 2.78% | Inhibition (Candida albicans): 0.71% | Inhibition (Cryptococcus neoformans): -20.75%

COc1ccc(-c2cc3c4nn(CC(=O)NCc5ccccc5Cl)c(=O)n4ccn3n2)cc1
Inhibition (Klebsiella pneumoniae): 14.7% | Inhibition (Candida albicans): 1.1% | Inhibition (Cryptococcus neoformans): -29.87%

Cc1ccc(C)c(NC(=O)Cn2nc3ccc(-c4ccc(C)c(C)c4)nn3c2=O)c1
Inhibition (Klebsiella pneumoniae): -9.48% | Inhibition (Candida albicans): 0.94% | Inhibition (Cryptococcus neoformans): -3.49%

CCc1ccc(NC(=O)Cn2nc3c(Oc4cccc(OC)c4)nccn3c2=O)cc1
Inhibition (Klebsiella pneumoniae): -4.18% | Inhibition (Candida albicans): 2.5% | Inhibition (Cryptococcus neoformans): -4.27%

COc1cccc(-n2ccn3c(SCC(=O)c4ccc(C)cc4C)nnc3c2=O)c1
Inhibition (Klebsiella pneumoniae): 16.45% | Inhibition (Candida albicans): 4.51% | Inhibition (Cryptococcus neoformans): -10.37%

O=C(CCc1nnc2c(N3CCCCC3)nc3ccccc3n12)NCc1ccc(Br)cc1
Inhibition (Klebsiella pneumoniae): 7.61% | Inhibition (Candida albicans): 2.54% | Inhibition (Cryptococcus neoformans): -23.12%

Cc1ccccc1Oc1nccn2c(=O)n(CC(=O)Nc3cc(Cl)ccc3Cl)nc12
Inhibition (Klebsiella pneumoniae): 4.89% | Inhibition (Candida albicans): 2.23% | Inhibition (Cryptococcus neoformans): -9.52%

CCCc1nnc2c(=O)n(CC(=O)N3CCCc4ccccc43)c3ccccc3n12
Inhibition (Klebsiella pneumoniae): 7.45% | Inhibition (Candida albicans): 0.04% | Inhibition (Cryptococcus neoformans): -21.26%

Cc1ccc(-c2cc3c4nn(CC(=O)Nc5ccc(F)cc5)c(=O)n4ccn3n2)cc1C
Inhibition (Klebsiella pneumoniae): -3.72% | Inhibition (Candida albicans): 22.53% | Inhibition (Cryptococcus neoformans): -20.65%

C=Cc1ccc(CN(c2ccc(C(C)C)cc2)S(=O)(=O)c2cccn3c(C)nnc23)cc1
Inhibition (Klebsiella pneumoniae): 4.48% | Inhibition (Candida albicans): 1.49% | Inhibition (Cryptococcus neoformans): -4.15%

Cc1nnc2c(=O)n(CC(=O)Nc3ccc(F)cc3F)c3ccccc3n12
Inhibition (Klebsiella pneumoniae): 12.43% | Inhibition (Candida albicans): -0.68% | Inhibition (Cryptococcus neoformans): -30.11%

COc1cccc(CNC(=O)CSc2nnc3c(=O)n(-c4cccc(OC)c4)ccn23)c1
Inhibition (Klebsiella pneumoniae): 10.15% | Inhibition (Candida albicans): 1.25% | Inhibition (Cryptococcus neoformans): -6.98%

O=S(=O)(c1ccc2nncn2c1)N(Cc1cc(F)cc(F)c1)c1ccc(F)c(F)c1
Inhibition (Klebsiella pneumoniae): 12.12% | Inhibition (Candida albicans): 1.89% | Inhibition (Cryptococcus neoformans): -12.17%

O=C(NCc1ccccc1)c1ccc2nn(CC(=O)N3CCN(c4ccc(F)cc4)CC3)c(=O)n2c1
Inhibition (Klebsiella pneumoniae): -0.37% | Inhibition (Candida albicans): 5.32% | Inhibition (Cryptococcus neoformans): -7.39%

CCC(Sc1nnc2c(=O)n(-c3cccc(OC)c3)ccn12)C(=O)Nc1cc(OC)cc(OC)c1 (configuration not stated)
Inhibition (Klebsiella pneumoniae): 9.6% | Inhibition (Candida albicans): -0.37% | Inhibition (Cryptococcus neoformans): -13.16%

CCc1nnc2c(S(=O)(=O)N(Cc3cc(F)cc(F)c3)c3ccc(F)cc3)cccn12
Inhibition (Klebsiella pneumoniae): -0.25% | Inhibition (Candida albicans): 4.45% | Inhibition (Cryptococcus neoformans): -8.28%

O=C(Cn1nc2c3cc(-c4ccc(Cl)cc4)nn3ccn2c1=O)Nc1ccc2c(c1)OCCO2
Inhibition (Klebsiella pneumoniae): 7.68% | Inhibition (Candida albicans): -1.89% | Inhibition (Cryptococcus neoformans): -18.54%

O=c1c2sccc2n2c(SCc3cccc(C(F)(F)F)c3)nnc2n1Cc1ccc(F)cc1
Inhibition (Klebsiella pneumoniae): 10.74% | Inhibition (Candida albicans): 2.55% | Inhibition (Cryptococcus neoformans): -25.66%

COc1cc(NC(=O)Cn2nc3ccc(SC(C)C)nn3c2=O)cc(OC)c1
Inhibition (Klebsiella pneumoniae): 4.22% | Inhibition (Candida albicans): 10.99% | Inhibition (Cryptococcus neoformans): -7.98%

O=C(Cn1nc2ccc(SC3CCCCC3)nn2c1=O)NCc1ccc(Cl)cc1
Inhibition (Klebsiella pneumoniae): 12.01% | Inhibition (Candida albicans): 5.78% | Inhibition (Cryptococcus neoformans): -20.43%

COc1cccc(-n2ccn3c(SCC(=O)Nc4ccccc4F)nnc3c2=O)c1
Inhibition (Klebsiella pneumoniae): 7.91% | Inhibition (Candida albicans): 2.83% | Inhibition (Cryptococcus neoformans): -12.13%

Cc1cc(C)cc(N(Cc2ccccc2)S(=O)(=O)c2cccn3c(C)nnc23)c1
Inhibition (Klebsiella pneumoniae): -0.64% | Inhibition (Candida albicans): 2% | Inhibition (Cryptococcus neoformans): -6.56%

CSc1ccc(CNC(=O)CCc2nnc3c(N4CCCCC4)nc4ccccc4n23)cc1
Inhibition (Klebsiella pneumoniae): 12.88% | Inhibition (Candida albicans): 3.51% | Inhibition (Cryptococcus neoformans): -30.87%

Cc1ccccc1N1CCN(c2nccn3c(=O)n(CC(=O)Nc4cccc(C(C)C)c4)nc23)CC1
Inhibition (Klebsiella pneumoniae): 0.34% | Inhibition (Candida albicans): 19.66% | Inhibition (Cryptococcus neoformans): -7.69%

Cc1[nH]c2ccccc2c1C(=O)CSc1nnc2c(=O)n(-c3ccccc3)ccn12
Inhibition (Klebsiella pneumoniae): 21.07% | Inhibition (Candida albicans): 0.47% | Inhibition (Cryptococcus neoformans): -10.08%

COc1cc(NC(=O)CSc2nnc3c(=O)n(-c4cccc(OC)c4)ccn23)cc(OC)c1
Inhibition (Klebsiella pneumoniae): 6.06% | Inhibition (Candida albicans): 3.75% | Inhibition (Cryptococcus neoformans): -8.68%

Cc1ccc(NC(=O)Cn2nc3c(Sc4cccc(F)c4)nccn3c2=O)cc1F
Inhibition (Klebsiella pneumoniae): 11.17% | Inhibition (Candida albicans): 0.17% | Inhibition (Cryptococcus neoformans): -11.09%
